# Measurements reported in PubChem BioAssay AID1851 (National Center for Advancing Translational Sciences (NCATS), 2009).
# In all, about 16,000 compounds went through this assay and about 5,100 (32%) were called active. Inconclusive results (about 25%) are left out. The call rests on the fitted dose curve; in most records, active means well fitted curve in the direction sought with a large enough effect; inconclusive means small, poorly fitted or top-dose-only effect, or effect the other way; inactive means no such curve, though single readings can be large or run the other way. Some of the results follow.
# Biological target: Cytochrome P450 3A4 (Homo sapiens) (UniProt P08684)
# Sequence (P08684 whole entry, looked up): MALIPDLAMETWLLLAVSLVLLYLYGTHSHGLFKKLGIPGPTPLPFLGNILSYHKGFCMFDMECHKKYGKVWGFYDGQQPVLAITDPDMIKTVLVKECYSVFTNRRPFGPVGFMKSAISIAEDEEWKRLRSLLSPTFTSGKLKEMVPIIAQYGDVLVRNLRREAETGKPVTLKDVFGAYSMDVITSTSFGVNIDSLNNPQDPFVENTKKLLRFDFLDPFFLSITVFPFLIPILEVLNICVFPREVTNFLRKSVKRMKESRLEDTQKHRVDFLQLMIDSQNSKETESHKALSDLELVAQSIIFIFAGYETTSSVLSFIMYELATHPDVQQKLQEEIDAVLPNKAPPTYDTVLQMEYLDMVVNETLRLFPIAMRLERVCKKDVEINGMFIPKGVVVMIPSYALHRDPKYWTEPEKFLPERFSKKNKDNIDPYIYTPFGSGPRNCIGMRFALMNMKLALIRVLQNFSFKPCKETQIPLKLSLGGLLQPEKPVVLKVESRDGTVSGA
# Assay: Cytochrome panel assay with activity outcomes
# Conditions: recombinant CYP, pro-luciferin dealkylation, luminescence, p450-cyp3a4; series mostly up to 57.1 µM
# On the % scale 0 is the no-effect control and ±100 the full control effect.
SMILES,AC50,"activity, negative = inhibition"
Cc1ncsc1C(=O)N1N=C2/C(=C/c3ccccc3)CCCC2C1c1ccccc1 (stereo not drawn),5.01 µM (active),
CCCCOC(=O)CSCC(=O)Nc1cc(C)on1,,-0.1% [at 11.4 µM] (inactive)
Nc1nc(Nc2ccccc2)nc2c1ncn2[C@@H]1O[C@@H](CO)[C@H](O)[C@@H]1O,inactive,
NC(N)=[N+]1CCc2ccccc2C1,inactive,
COc1ccc(CNc2cc(-c3ccccc3Cl)ncn2)c(OC)c1,6.31 µM (active),
CC1Cc2ccccc2N1C(=O)CN1C(=O)COc2ccccc21 (stereo not drawn),,-6.97% [at 2.29 µM] (inactive)
O=C(Nc1ccc(F)cc1)c1ccc(-n2ccnc2)nc1,0.126 µM (active),
Fc1ccc(COc2ccc(Br)cc2CNCc2ccncc2)cc1,0.562 µM (active),
COc1ccccc1C(=O)N/C(=C/c1ccc(Br)cc1)C(=O)NCC(=O)O,8.91 µM (active),
CCC/C=C(\CCC)C(NS(=O)(=O)c1ccccc1)c1ccc(C(F)(F)F)cc1 (stereo not drawn),6.31 µM (active),
CCn1c(CCNC(=O)c2ccc(Cl)cc2Cl)n[nH]c1=S,14.1 µM (active),
Cc1ccc(S(=O)(=O)Nc2ccccc2C=O)cc1,,-24.7% [at 11.4 µM] (inactive)
Nc1nc2c(nc(Br)n2[C@@H]2O[C@H]3COP(=O)(O)O[C@@H]3[C@H]2O)c(=O)[nH]1,inactive,
COC(=O)[C@@H]1CC[C@H](C)[C@@H](c2ccc(C)cc2)N1C(=O)c1ccc(/C=N\OCC[C@@H]2C=C[C@H](OC(C)=O)[C@H](COC(C)=O)O2)cc1,,-18.2% [at 11.4 µM] (inactive)
CN(C)CCSCCO,,-12.3% [at 11.4 µM] (inactive)
C/C(=N\NC(=O)c1ccc(Cl)cc1)c1cccc(NC(=O)C(C)C)c1,15.8 µM (active),
COCCNC(=O)CCn1nc(-c2ccc(Cl)cc2)ccc1=O,inactive,
CN(C)C(=O)c1ccc(-c2cncnc2NCc2ccccc2)cc1,2.51 µM (active),
Fc1ccc(Nc2ccnc(-c3ccccc3C(F)(F)F)n2)cc1,12.6 µM (active),
Cc1cc2c(nc1C)CCCN2CC(O)CN1CCCc2nc(C)c(C)cc21,,-8.33% [at 11.4 µM] (inactive)
Oc1c(Br)cc(CN(Cc2cc(Br)c(O)c(Br)c2)C2CCCCC2)cc1Br,,-9.71% [at 11.4 µM] (inactive)
O=C(Nc1cccc(Cl)c1)N1CCN2C(=O)c3ccccc3C12c1ccccc1 (stereo not drawn),,-22.9% [at 2.29 µM] (inactive)
CCN1CCN(S(=O)(=O)c2ccc(Cl)c(C(=O)Nc3nnc(CC(C)C)s3)c2)CC1,14.1 µM (active),
Cn1c(=O)c(-c2ccccc2)nc2cnc(N3CCNCC3)nc21,inactive,
CCOc1c2ccc(C(=O)NCc3ccc(OC(F)(F)F)cc3)cc2nn1CC,,-2.81% [at 2.29 µM] (inactive)

SMILES,AC50,"activity, negative = inhibition"
c1cncc(CNc2nc(-c3ccc4c(c3)OCO4)nc3ccccc23)c1,0.316 µM (active),
CCOCC(=O)Nc1cc(C(=O)Nc2ccccc2)ccc1Cl,,-4.26% [at 2.29 µM] (inactive)
CCNc1ncc2nc(-c3ccccc3)c(=O)n(C)c2n1,inactive,
CCOC(=O)c1sc2nc3c(cc2c1N)COC(C)(CC)C3 (stereo not drawn),,1.93% [at 11.4 µM] (inactive)
Cc1ccc(C(=O)NNC(=O)C2CCCN(c3ncccn3)C2)cc1 (stereo not drawn),inactive,
CS(=O)(=O)c1ccc([C@H](O)[C@H](CO)NC(=O)C(Cl)Cl)cc1,,-5.21% [at 25.6 µM] (inactive)
COCc1nnc(NC(=O)c2ccc(S(=O)(=O)N3CCCCCC3)cc2)o1,inactive,
Cc1ccc(C)c(NC(=O)C2C3CCCC2C3c2ccccc2)c1 (stereo not drawn),inactive,
COC(=O)NCC(c1cccnc1)N1CCN(c2ccccc2OC)CC1 (stereo not drawn),12.6 µM (active),
Cc1nc2ccccc2nc(C)c1=NO,inactive,
O=C(O)CCC(=O)c1ccc2sc3ccccc3c2c1,,-21.1% [at 11.4 µM] (inactive)
Cc1n[nH]c(=O)[nH]c1=O,inactive,
NC(=NCc1ccccc1)NC(=O)c1nc(Cl)c(N)nc1N,inactive,
Cc1ccccc1-c1cc(NCc2ccccc2)ncn1,inactive,
Cc1nc2cnc(Oc3cccc(Cl)c3)nc2n(C2CC2)c1=O,inactive,
CN(C)CCOC(=O)[C@@H](c1ccccc1)C1(O)CCCC1,inactive,
COC(=O)N1CCC2(CC1)CCN(c1ccncc1)CC2,inactive,
Cc1ccc(C(=O)NN2CCOCC2)cc1,inactive,
CC1(C)C(=O)C(c2ccccc2)=C2CN3C(=O)N(CCc4ccccc4)C(=O)C3(Cc3ccc(C(F)(F)F)cc3)C=C21 (stereo not drawn),2 µM (active),
NCCCCCC(=O)O,inactive,
COc1ccc(NC(=O)N2CC3(CCN(S(C)(=O)=O)CC3)C2)cc1,inactive,
Cc1c(Nc2ncccc2C(=O)O)cccc1C(F)(F)F,inactive,
O=S(=O)(c1ccc(F)cc1)N1CC2CCCN2c2ccc(C(F)(F)F)cc21 (stereo not drawn),6.31 µM (active),
COc1cccc(C2=NOC(C(=O)Nc3ccc(OC)c(OC)c3)C2)c1 (stereo not drawn),6.31 µM (active),
COc1cccc(-c2ccc3ncnc(Nc4ccccc4)c3c2)c1,10 µM (active),

SMILES,AC50,"activity, negative = inhibition"
CN(C)c1ncc2nc(CCc3ccccc3)c(=O)n(CCc3ccccc3)c2n1,6.31 µM (active),
Cc1cc(C)nc(SCc2nnc(SCC(N)=O)n2Cc2ccco2)n1,15.8 µM (active),
CN(C)c1ccc(-c2cncnc2Nc2ccccc2)cc1,0.631 µM (active),
Cc1ccc(C)c(-c2cc(C(=O)Nc3sc(C)c(C)c3C(N)=O)c3ccccc3n2)c1,2.82 µM (active),
Cc1cc(C)c(-c2cc([C@H](C)O/N=C\[C@@H](C)[C@H](OCc3ccccc3)C(C)C)on2)c(C)c1,,-37.1% [at 11.4 µM] (inactive)
COc1cccc(=O)c2c(C)n(-c3cc(C)cc(C)c3)c(C)c12,4.47 µM (active),
COc1ccc(CCn2c(C)cc(C(=O)CSc3nc(N)cc(=O)[nH]3)c2C)cc1,2.51 µM (active),
O=C1C(O)=C(O)C(=O)C(O)=C1O,inactive,
Cc1cc(F)ccc1S(=O)(=O)Nc1ccccc1C(=O)Nc1ccccc1N1CCOCC1,0.891 µM (active),
CS(=O)(=O)Nc1cccc(-c2ccc3ncnc(NCc4cccs4)c3c2)c1,3.16 µM (active),
COc1ccc(-c2coc3cc(OC)cc(O)c3c2=O)cc1,inactive,
C/C(CCN1CCc2nc(-c3ccccc3)c(-c3ccccc3)cc2C1)=N\O[C@@H](C)CN1CCCCc2nc(C)c(C)cc21,3.98 µM (active),
COc1ccccc1-c1nc(N(C)Cc2ccco2)c2ccccc2n1,7.94 µM (active),
CCCc1nc(SCC(=O)NNC(=O)C2CCCCC2)c2ccccc2n1,3.55 µM (active),
COc1ccccc1CCn1c(=O)c(-c2cn(C)c3ccccc23)nc2cncnc21,2.51 µM (active),
O=S(=O)(Nc1ccc(Cc2ccncc2)cc1)c1cccs1,0.355 µM (active),
CC(C)(C)NCC[C@@H](O)c1cc(C(F)(F)F)nc2c(C(F)(F)F)cccc12,,-13.6% [at 11.4 µM] (inactive)
CCC(C)N1C(=O)S/C(=C/c2ccc(Sc3nc4ccccc4[nH]3)o2)C1=O (stereo not drawn),1.12 µM (active),
CCc1c(C)c2c(C)[nH]nc2oc1=O,inactive,
Cc1cc(C)cc(-n2c(O)c(C=NC3CCS(=O)(=O)C3)c3ccccc3c2=O)c1 (stereo not drawn),10 µM (active),
O=S(=O)(/N=C(\Sc1ccccc1)c1ccccc1)c1ccc(Cl)cc1,inactive,
COCCn1c(=O)c(-c2ccccc2)nc2cnc(Nc3cccc(OC)c3)nc21,inactive,
C[C@@H](C[N+](C)(C)C)OC(N)=O,inactive,
CCSc1nnc(NC(=O)CSc2nc3c(cc2C#N)CCCC3)s1,10 µM (active),
CC(=O)N1CCC2(CCN(Cc3nccs3)CC2)CC1,inactive,

SMILES,AC50,"activity, negative = inhibition"
CCS(=O)(=O)N1CCC(C(=O)NCc2ccco2)CC1,inactive,
CC1=N/C(=C\c2ccc([N+](=O)[O-])cc2)C(=O)N1c1ccc(Cl)cc1,inactive,
COCCCNC(=O)/C=C/c1ccc(Cl)cc1,inactive,
OCCN(CO)CO,,-1.86% [at 11.4 µM] (inactive)
CCOc1cc(NC(=S)NCC2CCCO2)c(OCC)cc1NC(=O)c1ccccc1C (stereo not drawn),12.6 µM (active),
Cn1cc(-c2nc3cncnc3n(Cc3ccc(F)cc3)c2=O)c2ccccc21,inactive,
O=c1c2ccccc2nnn1CSc1ccc2c(c1)OCCO2,inactive,
C=C(C)[C@@H]1CC=C(C(=O)O)CC1,inactive,
Cc1cc(=O)[nH]c(-n2[nH]c3c(c2=O)CCCC3)n1,inactive,
Cc1sc(NC(=O)/C=C/c2ccc(C(C)C)cc2)c(C#N)c1C,inactive,
CCCCN(C)CCCNC(=O)CCn1nc(-c2ccccc2)ccc1=O,inactive,
COC(=O)[C@@H]1CC[C@H](C)[C@@H](c2ccc(C)cc2)N1C(=O)c1ccc(/C=N\OC[C@@H](C)[C@H](OCc2ccccc2)C(C)C)cc1,3.98 µM (active),
O=C1Nc2ccccc2C(O)(C(=O)NCc2ccc3c(c2)OCO3)N1c1ccc(Cl)c(Cl)c1 (stereo not drawn),0.126 µM (active),
Cc1ccc(/C=C/C(=O)NC(=S)Nc2ccccc2C(=O)NC2CCCCC2)cc1,8.91 µM (active),
O=C(Nc1ccc2nc(SCc3ccc(Cl)cc3)sc2c1)c1ccccc1C(=O)N1CCOCC1,7.94 µM (active),
COc1ccc(C(=O)Nc2ccc(NC(=O)c3ccco3)c(Cl)c2)cc1OC,,-24% [at 11.4 µM] (inactive)
Clc1ccc(/C=N/c2c(-c3ccc(Cl)cc3)nc3n2CCS3)cc1,,-12.1% [at 2.29 µM] (inactive)
Cc1cc(C2C(C#N)=C(N)OC3=C2C(=O)CC(C)(C)C3)c(C)s1 (stereo not drawn),3.55 µM (active),
Cc1ccc(C(=O)N/C(=C/C=C/c2ccccc2)C(=O)NCc2ccco2)cc1,5.01 µM (active),
N#C/C(=C\c1ccc(O)c(O)c1)C(=O)NCc1ccccc1,15.8 µM (active),
CNc1cc(-c2ccccc2CN(C)C)ncn1,inactive,
O=C(O)C[C@H](Cc1ccccc1)C(=O)O,,-6.62% [at 11.4 µM] (inactive)
N=C1SCC(=O)N1c1nc(-c2ccccc2)cs1,,0.753% [at 2.29 µM] (inactive)
